In PubChem BioAssay (EPA / NIEHS):
The source made the active and inactive calls. The calls were made as follows: active = hit-call score of the fitted dose curve at least 0.9, where 1 is the maximum; inactive = score below 0.9.

Columns and labels:
Details in all cases: mRNA level, 48 h; actives raise or lower the signal
[1] = read-out: succinate dehydrogenase complex iron sulfur subunit B (SDHB), SDHB (gene 6390); test: LTEA_HepaRG_SDHB: Life Technologies and Expression Analysis (LTEA) Assay for succinate dehydrogenase complex iron sulfur subunit B (SDHB) using HepaRG (AID 2283528)
Summary of the method: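 SDHB transcript level read by TaqMan qRT-PCR, housekeeping-normalised (ACTB, GAPDH, POLR2A), after 48 h chemical treatment of plated HepaRG cells; eight concentrations top 100 uM, half-log steps, 0.5% DMSO, duplicates; fitted both directions against DMSO.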

[2] = read-out: Signal transducer and activator of transcription 3 (Homo sapiens) (UniProt P40763); test: LTEA_HepaRG_STAT3: Life Technologies and Expression Analysis (LTEA) Assay for Signal transducer and activator of transcription (STAT3) using HepaRG (AID 2283529)
Summary of the method: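 STAT3 transcript quantified by qRT-PCR against three housekeeping genes (ACTB, GAPDH, POLR2A), fitted both directions relative to DMSO. HepaRG cultures exposed 48 h to eight half-log concentrations, top 100 uM, 0.5% DMSO, serum-free induction medium.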

[3] = read-out: solute carrier (SLCO1B1), SLCO1B1 (gene 10599); test: LTEA_HepaRG_SLCO1B1: Life Technologies and Expression Analysis (LTEA) Assay for solute carrier (SLCO1B1) using HepaRG (AID 2283530)
Description: (§1) LTEA_HepaRG is a cell based, multiplexed-readout assay that uses HepaRG, a human liver cell line, with measurements taken at 48 hours after chemical dosing on a 96-well plate.LTEA_HepaRG_SLCO1B1 is one of 102 assay component(s) measured in the LTEA HepaRG cell culture assay. It is a marker of NR mediated transport.Data from the assay component LTEA_HepaRG_SLCO1B1 was analyzed into 1 endpoint. This assay endpoint, LTEA_HepaRG_SLCO1B1, was analyzed with bidirectional fitting relative to DMSO as the negative control and baseline of activity. Using a type of inducible reporter, measures of mRNA induction for gain or loss-of-signal activity can be used to understand regulation of transcription factor activity. To generalize the intended target to other relatable targets, this assay endpoint is annotated to the transporter intended target family, where the subfamily is organic anion transporter.
(§2) A total of 1060 chemcials from the ToxCast library were tested in eight-point concentration-response experiments. Cell culture and cytotoxicity assays were conducted at Thermo Fisher Scientific's Custom Services facility (Madison, WI). A single lot of human HepaRG cells (Thermo Fisher Scientific, Frederick, MD) was used for the cell culture experiments. 96-well format collagen type I coated plates of human HepaRG cells were prepared using established methods. Briefly, cryopreserved HepaRG cells were thawed, plated at a density of approximately 100,000 cells/well in HepaRG Thaw, Plate, and General Purpose media (HPRG770, Thermo Fisher Scientific), and incubated for 48 hours. […] Fluidigm's 96.96 Dynamic ArrayTM (Fluidigm, Amsterdam, the Netherlands) technology was used for gene expression analyses by quantitative reverse transcription polymerase chain reaction (qRT-PCR, performed by Quintiles/Expression Analysis, Durham, NC)89. […]

[4] = read-out: sulfotransferase 2A1 (SULT2A1), SULT2A1 (gene 6822); test: LTEA_HepaRG_SULT2A1: Life Technologies and Expression Analysis (LTEA) Assay for sulfotransferase 2A1 (SULT2A1) using HepaRG (AID 2283531)
Summary of the method: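 Transcript levels of SULT2A1, quantified by qRT-PCR and normalized to three housekeeping genes, serve as the readout. Human HepaRG cultures receive test chemicals for 48 h at up to 100 uM in half-log steps, with 0.5% DMSO vehicle.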

[5] = read-out: Transforming Growth Factor (TGFA), TGFA (gene 7039); test: LTEA_HepaRG_TGFA: Life Technologies and Expression Analysis (LTEA) Assay for Transforming Growth Factor (TGFA) using HepaRG (AID 2283532)
Summary of the method: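 TGFA transcript quantified by qRT-PCR (Fluidigm arrays) against three housekeeping genes, after 48 hours chemical treatment of HepaRG cells. Top concentration 100 uM with half-log dilutions, 8 points, duplicates, 0.5% DMSO.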

[6] = read-out: Transforming Growth Factor (TGFB1), TGFB1 (gene 7040); test: LTEA_HepaRG_TGFB1: Life Technologies and Expression Analysis (LTEA) Assay for Transforming Growth Factor (TGFB1) Transporter using HepaRG (AID 2283533)
Summary of the method: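 HepaRG, 48 h post-plating, switched to serum-free induction medium; chemicals 100 uM top, half-log, 8 pts, 0.5% DMSO, dup; 48 h exposure; RNA → Fluidigm TaqMan qRT-PCR; norm ACTB/GAPDH/POLR2A; bidirectional fit vs DMSO.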

[7] = read-out: TIMP1, TIMP1 (gene 7076); test: LTEA_HepaRG_TIMP1: Life Technologies and Expression Analysis (LTEA) Assay for TIMP1 using HepaRG (AID 2283534);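 also: TaqMan qRT-PCR signal normalized to ACTB GAPDH and POLR2A housekeeping genes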
Description: as §1, with “plate.LTEA_HepaRG_TIMP1” for “plate.LTEA_HepaRG_SLCO1B1”, “Cell proliferation, survival, death.Data” for “NR mediated transport.Data”, “LTEA_HepaRG_TIMP1” for “LTEA_HepaRG_SLCO1B1”, “LTEA_HepaRG_TIMP1,” for “LTEA_HepaRG_SLCO1B1,”, “protease inhibitor” for “transporter”, “metalloproteinase inhibitor.” for “organic anion transporter.”
as §2

[8] = read-out: Tumor necrosis factor receptor 1 (TNFRSF1A), TNFRSF1A (gene 7132); test: LTEA_HepaRG_TNFRSF1A: Life Technologies and Expression Analysis (LTEA) Assay for Tumor necrosis factor receptor 1 (TNFRSF1A) using HepaRG (AID 2283535)
Summary of the method: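 Read-out is TNFRSF1A transcript level by TaqMan qRT-PCR, normalized to three housekeeping genes, scored as gain or loss of signal versus 0.5% DMSO. Human HepaRG cells received test chemicals for 48 h at up to 100 uM (half-log series).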

[9] = read-out: Thyroid Hormone Responsive (THRSP), THRSP (gene 7069); test: LTEA_HepaRG_THRSP: Life Technologies and Expression Analysis (LTEA) Assay for Thyroid Hormone Responsive (THRSP) using HepaRG (AID 2283536)
Summary of the method: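 THRSP transcript quantified by Fluidigm qRT-PCR against three housekeeping genes after 48 h chemical exposure of HepaRG cells in serum-free induction medium; eight-point half-log series, top 100 uM, 0.5% DMSO vehicle, duplicate wells.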

[10] = read-out: Cellular tumor antigen p53 (Homo sapiens) (UniProt P04637); test: LTEA_HepaRG_TP53: Life Technologies and Expression Analysis (LTEA) Assay for Tumor Protein P53 (TP53) using HepaRG (AID 2283537)
Summary of the method: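 TP53 transcript measured by qRT-PCR, normalized to three housekeeping genes, after 48 h treatment of human HepaRG cultures with chemicals from 100 uM downward in half-log steps (0.5% DMSO vehicle, serum-free induction medium). Up- or down-regulation fitted against DMSO.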

Chain of Cellular tumor antigen p53 (Homo sapiens) (P04637 whole entry, looked up): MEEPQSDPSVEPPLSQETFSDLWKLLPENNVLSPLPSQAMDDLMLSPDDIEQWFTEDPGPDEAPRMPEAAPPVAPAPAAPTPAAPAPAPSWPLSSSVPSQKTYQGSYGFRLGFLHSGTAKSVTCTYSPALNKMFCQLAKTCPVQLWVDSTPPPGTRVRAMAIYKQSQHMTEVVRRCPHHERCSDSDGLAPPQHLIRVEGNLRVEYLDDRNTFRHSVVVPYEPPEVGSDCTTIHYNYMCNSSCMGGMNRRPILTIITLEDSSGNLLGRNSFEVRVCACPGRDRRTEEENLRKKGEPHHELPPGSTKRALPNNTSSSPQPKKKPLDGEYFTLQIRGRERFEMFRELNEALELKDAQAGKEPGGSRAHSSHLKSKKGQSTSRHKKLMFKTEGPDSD
Chain of Signal transducer and activator of transcription 3 (Homo sapiens) (P40763 whole entry, looked up): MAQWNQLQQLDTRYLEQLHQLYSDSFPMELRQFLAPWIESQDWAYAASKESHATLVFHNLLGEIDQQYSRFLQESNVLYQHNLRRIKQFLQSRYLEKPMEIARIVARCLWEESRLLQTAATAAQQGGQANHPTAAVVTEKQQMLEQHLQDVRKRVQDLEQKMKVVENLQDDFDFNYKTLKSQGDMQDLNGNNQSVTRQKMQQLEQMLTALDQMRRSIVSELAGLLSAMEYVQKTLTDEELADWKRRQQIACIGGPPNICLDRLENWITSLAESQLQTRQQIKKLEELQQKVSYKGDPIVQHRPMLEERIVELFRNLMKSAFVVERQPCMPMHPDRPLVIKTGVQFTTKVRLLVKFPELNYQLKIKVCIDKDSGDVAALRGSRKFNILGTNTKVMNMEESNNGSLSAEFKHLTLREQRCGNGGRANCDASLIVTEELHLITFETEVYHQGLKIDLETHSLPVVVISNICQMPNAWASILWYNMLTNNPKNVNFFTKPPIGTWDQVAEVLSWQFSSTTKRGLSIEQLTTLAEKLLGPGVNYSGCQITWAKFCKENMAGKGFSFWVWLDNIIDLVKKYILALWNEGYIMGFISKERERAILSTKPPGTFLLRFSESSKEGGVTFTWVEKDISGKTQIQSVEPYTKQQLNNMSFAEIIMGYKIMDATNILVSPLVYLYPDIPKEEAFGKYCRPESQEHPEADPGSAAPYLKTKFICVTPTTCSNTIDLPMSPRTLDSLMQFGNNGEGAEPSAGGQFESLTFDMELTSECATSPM

Structure (SMILES)	outcome [1]	outcome [2]	outcome [3]	outcome [4]	outcome [5]	outcome [6]	outcome [7]	outcome [8]	outcome [9]	outcome [10]	AC50 [9]
Nc1ccc(C(=O)O)cc1	inactive	inactive	inactive	inactive	inactive	inactive	inactive	inactive	inactive	inactive	–
C1CNCCN1	inactive	inactive	inactive	inactive	inactive	inactive	inactive	inactive	inactive	inactive	–
Cc1ccc([N+](=O)[O-])cc1N	inactive	inactive	inactive	inactive	inactive	inactive	inactive	inactive	–	inactive	13.3 µM (active)
